# Inconclusive results are not listed. A number with no mark means an inactive call. Active and inactive are the calls of the source. Calls come from the whole dose curve; as a rule, active = well fitted inhibition curve with a large enough effect in the signal ratio in the repeat runs (not every such curve was filed as active); inconclusive = weak or mixed curves, or effect the other way; inactive = no such curve, though single readings can be large or run the other way; the % refers to the signal ratio.
# Biological target: Estrogen receptor beta (Homo sapiens) (UniProt Q92731)
# Experiment: qHTS assay to identify small molecule antagonists of the estrogen receptor beta (ER-beta) signaling pathway (AID 1259378)
# Conditions: ER-beta-UAS-bla HEK293T, beta-lactamase FRET ratio, 16 h; series mostly up to 92.4 µM; activity, negative = inhibition: at the top concentration
# Procedure, shortened: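 Antagonist mode: compounds added to beta-lactamase reporter HEK293T ER-beta-UAS cells stimulated with E2 (1nM final), 16 hr at 37C. LiveBLAzer B/G FRET substrate, 2 hours room temperature, fluorescence read-out.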
# % is set by controls: 0 for no effect and ±100 for the full control effect; potency is the fitted concentration of half-maximal effect.
# Chain of Estrogen receptor beta (Homo sapiens) (Q92731 whole entry, looked up): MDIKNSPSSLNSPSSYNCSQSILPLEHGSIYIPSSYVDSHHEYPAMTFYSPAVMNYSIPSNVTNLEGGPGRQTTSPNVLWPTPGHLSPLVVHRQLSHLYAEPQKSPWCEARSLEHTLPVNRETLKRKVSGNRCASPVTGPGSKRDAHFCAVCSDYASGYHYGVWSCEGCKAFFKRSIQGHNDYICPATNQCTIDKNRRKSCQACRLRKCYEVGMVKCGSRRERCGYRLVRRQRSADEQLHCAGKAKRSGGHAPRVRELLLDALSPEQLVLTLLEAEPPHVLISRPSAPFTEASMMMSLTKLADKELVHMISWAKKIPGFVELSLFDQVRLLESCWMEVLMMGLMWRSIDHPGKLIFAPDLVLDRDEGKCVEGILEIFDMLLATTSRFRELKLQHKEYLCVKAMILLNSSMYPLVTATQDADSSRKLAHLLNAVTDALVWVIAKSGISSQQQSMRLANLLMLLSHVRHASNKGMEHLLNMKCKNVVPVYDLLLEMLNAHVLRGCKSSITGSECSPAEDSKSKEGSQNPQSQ
Compound,"activity, negative = inhibition",Potency
CCCCN=C=O,-0.471%,
C=C(C#N)CCC#N,0.414%,
CC(C)N(CCC(C(N)=O)(c1ccccc1)c1ccccn1)C(C)C (centres undefined),0.51% [at 42.5 µM],
CC(=O)C(C)(C)C,7.12%,
O=Cc1ccc2c(c1)OCO2,2.81%,
CC(=O)CCC(C)=O,12.4%,
O=C1c2ccccc2C(=O)C1C(=O)C(c1ccccc1)c1ccccc1,,23.7 µM (active)
ClCC(Br)CBr (centres undefined),-2.28%,
CCC(Br)(CC)C(=O)NC(N)=O,8.59%,
C=CC(=O)OC(C)(C)C,-7.18%,
Nc1nc(N)nc(N)n1,7.15%,
CCOP(=O)(OCC)Oc1ccc([N+](=O)[O-])cc1,-18.8%,
CCCCCCC#N,4.34%,
C=CCC1([C@H](C)CCC)C(=O)NC(=O)NC1=O,-0.313%,
CC1(C)[C@H](C=C(Cl)Cl)[C@@H]1C(=O)O[C@@H](C#N)c1cccc(Oc2ccccc2)c1,48.2%,
CCBr,-1.43%,
Cc1ccc(N)cc1C,11%,
N#C/C(N)=C(/N)C#N,-11.7%,
CCOP(O)OCC,2.95%,
CCOC(=O)CBr,16.7%,
CCCN(CC1CC1)c1c([N+](=O)[O-])cc(C(F)(F)F)cc1[N+](=O)[O-],3.62%,
CC(C)(CCl)C(=O)Cl,10.8%,
CN1C(=O)NC(=O)C(C)(C2=CCCCC2)C1=O (centres undefined),-8.32% [at 42.5 µM],
CCC(Cl)CCl (centres undefined),8.2%,
CO/C=C(/C(=O)OC)c1ccccc1COc1cccc(C(F)(F)F)n1,,3.85 µM (active)
COC(N)=O,3.48%,
CC/C(=N\OC/C=C/Cl)C1=C(O)CC(C2CCOCC2)CC1=O (centres undefined),-2.22%,
c1ccoc1,-4.61%,
O=C(O)CC(Cl)C(=O)O (centres undefined),8.15%,

# From PubChem BioAssay (Tox21)
